PLK1 PBD inh = PLK1 (human) polo-box domain binding inhibition. Plk1 PBD binding of FITC phosphopeptide, fluorescence polarization. P53350. actives 2.8% (n = 360,000). AID 720504. Potency, µM, for the others: max response, negative = inhibition, usual class: inhibitors; also: potency is read from the fitted curve at half-maximal effect; series mostly up to about 57 µM; % is scaled to controls: 0 for no effect and ±100 for the full control effect; nearly all actives have a fitted effect of over 65% in size
JMJD2A Tudor inh = JMJD2A Tudor domain (human) inhibition; AlphaScreen JMJD2A-Tudor / H3K4me3 peptide binding; Potency, µM (highest dose often 114 µM), for the others: at the highest dose activity change, negative = inhibition, most hits filed as inhibitors; actives 4.4% (n = 390,000); also: potency is read from the fitted curve at half-maximal effect; % is scaled to controls: 0 for no effect and ±100 for the full control effect; nearly all actives have a fitted effect of over 50% in size
G9a block = blocks human histone lysine methyltransferase G9a; Q96KQ7; G9a H3K9 monomethylation, AlphaScreen, 2 h; Potency, µM (doses to about 102 µM), for inactives: top-dose activity, negative = inhibition, hits mostly inhibitors; actives 8.8% (n = 350,000); also: potency is read from the fitted curve at half-maximal effect; % is scaled to controls: 0 for no effect and ±100 for the full control effect; nearly all actives have a fitted effect of over 75% in size
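Readings reflect AlphaScreen signal from monomethyl-H3K9 antibody detection. HMT at 20 nM; substrate b-H3K9 500 nM; cofactor SAM 20 uM; 2 h RT reaction; compounds tested as titrations in qHTS with 15 min preincubation.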
PI5P4Ka inh = inhibitors of human PI5P4K alpha; P48426; PI5P4Kalpha enzyme, ADP-Glo luminescence, 60 min; active compounds read low; max response, %; actives 1.2% (n = 330,000); AID 652105; active = max response of -50% or lower; inconclusive = between -30% and -50%; inactive = -30% or higher; also: value at the top dose of about 77 µM; % is scaled to controls: 0 for no effect and ±100 for the full control effect
Target sequence (P48426 whole entry, looked up): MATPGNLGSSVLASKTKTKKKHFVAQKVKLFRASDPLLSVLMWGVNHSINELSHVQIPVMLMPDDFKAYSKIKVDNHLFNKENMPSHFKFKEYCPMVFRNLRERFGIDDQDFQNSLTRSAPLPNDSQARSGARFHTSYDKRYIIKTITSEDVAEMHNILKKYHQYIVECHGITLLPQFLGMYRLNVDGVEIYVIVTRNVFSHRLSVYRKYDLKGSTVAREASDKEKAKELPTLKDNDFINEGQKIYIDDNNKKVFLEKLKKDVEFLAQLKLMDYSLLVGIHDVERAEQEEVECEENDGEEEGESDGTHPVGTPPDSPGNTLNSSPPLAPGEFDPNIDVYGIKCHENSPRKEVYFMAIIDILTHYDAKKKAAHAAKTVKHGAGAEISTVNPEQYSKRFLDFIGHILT
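Enzyme plus substrate dispensed, test compounds pinned in, then ATP (5 microM final) added. After 60 min at RT, ADP-Glo reagent 1 for 45 min and reagent 2 for 30 min preceded luminescence imaging.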
BAZ2B inh = inhibitors of human BAZ2B bromodomain | Q9UIF8 | AlphaScreen BAZ2B-H3K14Ac peptide displacement | Potency, µM (titrated, usually from 114 µM), inactives show at the highest dose activity change, negative = inhibition, usual class: inhibitors | actives 4.4% (n = 360,000) | AID 504333; also: potency is read from the fitted curve at half-maximal effect; % is scaled to controls: 0 for no effect and ±100 for the full control effect; nearly all actives have a fitted effect of over 60% in size
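BAZ2B 50 nM plus b-H3(5-23)K14Ac 50 nM, PBS pH 7.4/0.01% Tween-20, 30 min RT; compound added (max 110 uM), 30 min RT; streptavidin donor/Ni-chelate acceptor beads 10 ug/mL final, 20 min dark; AlphaScreen read.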
HP1b chromo inh = inhibitors of HP1-beta chromodomain binding to methylated histone tails | AlphaScreen HP1-beta / biotin-H3K9me3 peptide binding | Potency, µM (series often up to 114 µM), for the others: at the top dose activity change, negative = inhibition, actives largely listed as inhibitors | P83916 | AID 540317 | actives 0.56% (n = 390,000); also: potency is read from the fitted curve at half-maximal effect; nearly all actives have a fitted effect of over 70% in size
Target sequence (P83916 whole entry, looked up): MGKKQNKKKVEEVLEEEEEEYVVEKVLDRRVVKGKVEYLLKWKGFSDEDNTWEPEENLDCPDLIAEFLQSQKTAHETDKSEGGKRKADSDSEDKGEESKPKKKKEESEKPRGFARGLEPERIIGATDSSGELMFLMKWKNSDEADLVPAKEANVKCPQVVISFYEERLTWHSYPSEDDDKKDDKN
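HP1-beta protein (50 nM final) preincubated 30 min at room temperature with biotinylated H3(1-18)K9me3 peptide (50 nM) in PBS pH 7.4, 0.01% Tween-20, then compound added for 30 min. AlphaScreen streptavidin donor/nickel chelate acceptor beads (10 ug/mL final), 30 min dark, luminescence read.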
* = called active by the depositor; ? = inconclusive; / = no result given; [ ] = remark or other dose. Compounds with a hit are over-represented: about 12% of the library has one in this group of screens. Unless noted, calls follow the shape of the dose curve; as a rule, active = well fitted curve in the direction sought with a large enough effect; inconclusive = small, poorly fitted or top-dose-only effect, or another doubt; inactive = no such curve, though single readings can be large; an effect the other way counts as inactive or inconclusive.

SMILES	PLK1 PBD inh	JMJD2A Tudor inh	G9a block	PI5P4Ka inh	BAZ2B inh	HP1b chromo inh
CC(C)NCC#CCOc1ccc(Cl)cc1	-8.7%	44.7µM*	7.94µM*	-3.0	?	23.5%
Nc1ccccc1N=Nc1ccccc1N	-8.0%	2.82µM*	14.1µM*	3.0	3.16µM*	?
CCOC(=O)Cn1c2c(c(=N)c3c1CCC3)CCC2	-6.3%	-0.9%	11.8%[59 µM]	-4.6	58.0%	57.0%
O=C(O)CCCC(=O)NNc1ncnc2ccccc12	2.2%	3.16µM*	-0.1%[59 µM]	11.0	7.9%	9.5%
COc1cc(/C=N/Nc2nc3ccccc3o2)cc(OC)c1O	-5.2%	?	39.8µM*	-2.4	-25.2%	24.6%
CC[C@]12c3[nH]c4cc(-c5ccco5)ccc4c3CCN1C(=O)[C@@H](CC(=O)NCCCOC)C[C@@H]2C(=O)N1CCN(C(=O)c2ccco2)CC1	21.2µM*	?	/	?	/	13.1%
Cc1ccc(/C=C2/C(=O)c3ccc(C(=O)O)cc3C2=O)o1	23.8µM*	28.2µM*	/	-62.3*	11.2µM*	70.8µM*
COc1ccc(NC2=C(C(C)=O)C(c3ccccc3)C(C(C)=O)C(C)(O)C2)cc1 (stereo not drawn)	-11.3%	-24.6%	?	0.0	-25.3%	12.0%
Cn1cc(C(=O)NCCc2ccc(Cl)cc2)c(=O)c2cc(S(=O)(=O)N3CCCCC3)ccc21	/	-9.3%	8.4%[59 µM]	/	/	18.4%
Cc1ccc(-c2cn3c(n2)sc2cc(C(=O)NC4CCCCC4)ccc23)cc1	/	-6.6%	10.3%[59 µM]	/	1.0%	37.4%
CSc1ccc(C(=O)C2CCCN(C(=O)c3nn(C)c(=O)c4ccccc34)C2)cc1 (stereo not drawn)	23.8µM*	-32.8%	28.2µM*	2.4	-13.6%	?
COc1ccc(C2C=C(C)Nc3nc(SC)nn32)cc1 (stereo not drawn)	-6.8%	-18.3%	56.2µM*	-5.3	0.4%	38.4%
COc1ccc(CCC(=O)NNC(=O)Nc2ccc(OC)c(OC)c2)cc1	2.3%	2.8%	1.7%	5.5	-0.8%	38.4%
COCCn1c(CN2CCN(c3ccc(OC)cc3)CC2)nc2c1c(=O)n(C)c(=O)n2C	-0.8%	1.1%	-12.8%[59 µM]	-3.0	/	22.6%
O=C(NCCN1CCC(n2c(=O)[nH]c3ccccc32)CC1)c1ccc(Cl)c(Cl)c1	-1.7%	/	/	-2.1	/	/
COc1ccc(C(C)(O)c2nc(-c3ccc4ccccc4c3)cs2)cc1 (stereo not drawn)	-0.7%	/	/	35.5	/	/
N#Cc1ccc(-n2nccc2-c2cnc3n(c2=O)CCS3)cc1	26.7µM*	50.1µM*	-7.4%[12.7 µM]	-15.1	8.4%	-11.1%
Cc1nn(C(C)C(=O)N/N=C/c2ccc(N(C)C)cc2)c(C)c1[N+](=O)[O-] (stereo not drawn)	-2.4%	?	56.2µM*	9.1	?	-2.4%
O=C1C2CCCN2c2ccc(S(=O)(=O)N3CCOCC3)cc2N1Cc1ccccc1F (stereo not drawn)	-14.5%	-10.2%[57.1 µM]	/	-9.6	2.5%	44.1%
Cc1cccc(-n2c(-c3csc4ccccc34)n[nH]c2=S)c1	-13.4%	?	1.26µM*	-12.9	?	?
O=C(CCS(=O)(=O)c1ccc2c(c1)NC(=O)CO2)NCCc1ccccc1	18.9µM*	?	-5.2%	3.3	-18.0%	9.8%
CC1(C(=O)NCC(F)(F)F)CCN1C(=O)Cc1ccc(-c2ccccc2)cc1 (stereo not drawn)	-14.3%	/	/	-5.9	/	/
CC1CN(CCCCOc2cccc(Oc3ccccc3)c2)CC(C)O1 (stereo not drawn)	5.7%	0.891µM*	-125.0%[59 µM]	2.3	35.5µM*	?
CCOc1ccc(NC(=O)NC(C)c2c(-n3cccc3)sc3c2CCN(CC)C3)cc1 (stereo not drawn)	/	?	?	/	?	-15.2%
COc1ccc(N2CCN(C(CNC(=O)C(=O)NCC3CCCO3)c3ccco3)CC2)cc1 (stereo not drawn)	-9.7%	-25.9%	31.6µM*	-3.1	-2.2%	-25.3%
SMILES	PLK1 PBD inh	JMJD2A Tudor inh	G9a block	PI5P4Ka inh	BAZ2B inh	HP1b chromo inh
C=CCn1c(SCc2csc(C)n2)nc2sc3c(c2c1=O)CCC(C)C3 (stereo not drawn)	-9.9%	22.1%	19.9%[59 µM]	4.5	-2.9%	55.1%
C=CCn1c(=O)c2ccccc2n2c(Sc3nnnn3-c3ccccc3)nnc12	-3.2%	?	-22.6%	2.8	-25.6%	40.0%
Cc1ccc(C(=O)O/N=C(\N)c2ccc(C(F)(F)F)cn2)cc1	-2.0%	-18.5%	0.3%	4.6	-12.7%	21.1%
CCc1ccccc1NC(=O)c1cccc(NC(=O)/C=C/c2ccco2)c1	-3.7%	-27.4%	?	-11.8	-36.8%	-2.5%
O=[N+]([O-])c1nccn1CCCCCCN1CCOCC1	-9.6%	/	/	6.0	/	/
COc1cc(OC)c(OC)cc1CN1CCN(c2ccccc2OC)CC1	-7.5%	3.16µM*	?	/	?	?
Cc1c(Cl)cccc1NC(=O)COC(=O)c1c2c(nc3ccccc13)CCN(Cc1ccccc1)C2	-4.8%	-30.3%	-32.1%[59 µM]	20.5	-36.2%	12.0%
Cc1c(CN2CCC(CO)(CCOc3ccccc3)CC2)[nH]c2c(Cl)cccc12	-13.3%	-19.1%[11.4 µM]	50.1µM*	6.8	?	-4.6%
O=C(C[n+]1ccc(C(=O)N/N=C/c2ccc(Cl)cc2Cl)cc1)c1ccccc1	-3.4%	?	50.1µM*	/	-8.6%	22.5%
C=C(C)Cn1c(CCn2c3ccccc3c3ccccc32)n[nH]c1=S	-5.9%	-27.1%	?	5.9	-31.9%	31.4%
O=C(O)/C=C/c1nc(-c2ccccc2)n2ccccc12	-11.0%	-28.4%	11.2µM*	-25.0	44.7µM*	5.6%
Cc1cc(C)nc(SCC(=O)NNC(=O)c2cccs2)n1	-7.1%	-1.4%	56.2µM*	-1.3	-9.2%	?
Cc1ccc(S(=O)(=O)Nc2ccc(N3CCOCC3)nc2)cc1	-12.7%	-14.3%[11.4 µM]	?	7.0	-38.4%	19.6%
Cc1cccc(C(=O)OCC(=O)N2CCCCCC2)c1	4.0%	-3.0%	3.5%[12.7 µM]	-4.5	-3.1%	37.9%
CCCCN(C(=O)CSCC(=O)Nc1ccc(C)cc1)c1c(N)n(CC(C)C)c(=O)[nH]c1=O	-7.9%	-6.9%	-3.0%[12.7 µM]	-0.3	5.7%	7.0%
CN1CCN(C(=O)c2cc3c(c(-c4cccc(-c5cc6ccccc6o5)c4)n2)[C@@H](CCO)N(S(=O)C(C)(C)C)C3)CC1 (stereo partly drawn)	-6.6%	/	/	-3.6	/	/
O=[N+]([O-])c1ccc(/C=N/Nc2nc(NCc3ccccc3)nc(N3CCOCC3)n2)cc1	-11.5%	-24.5%	29.9%	-2.2	-6.2%	57.2%
O=C(Nc1ccc2c(c1)ncn2C1CCCCC1)c1ccco1	-21.9%	-6.3%[57.1 µM]	31.6µM*	-8.0	-8.0%	45.4%
O=[N+]([O-])c1cc(CN2CCOCC2)c2cccnc2c1O	?	7.94µM*	?	-72.9*	3.16µM*	23.5%
CCOc1ccc(CN(CCc2ccc3c(c2)OCO3)Cc2cc(OC)cc(OC)c2)cc1	/	3.98µM*	1.41µM*	/	?	?
CCCCC(=O)NC(c1cccs1)c1cc(Cl)c2cccnc2c1O (stereo not drawn)	3.3%	-12.3%	?	-19.0	1.7%	49.0%
O=S(=O)(c1ccccc1)c1nc(Nc2ccccc2N2CCOCC2)sc1Cl	?	31.6µM*	25.1µM*	/	-37.1%	?
O=C(Nc1ccc(Nc2ccccc2)cc1)c1ccc(Br)o1	-8.2%	39.8µM*	35.5µM*	-1.3	22.4µM*	?
